Consider eleven molecules from PubChem BioAssay (NCATS).

For assay [1], the target named is Arylsulfatase A (Homo sapiens) (UniProt P15289). Briefly: qHTS screen for enhancers of Arylsulfatase A (ASA1): LOPAC Validation Assay (AID 720538). In short, it runs like this: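 Enhancer assay in patient-derived MLD fibroblasts carrying ASA-I179S: 48 h compound exposure at 37 C, then 14 h room-temperature pNCS turnover (0.5 mM final) in lysis buffer. Read by fluorescence at 525/598 nm after NaOH stop.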

Assay [2] is described as follows: qHTS for Activators of Parkin Expression: LOPAC Validation Assay (NLuc Reporter) (AID 720572;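 also: 0% = DMSO and 100% = positive control compound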). An outline of the steps: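 Neuronal cells with a Parkin promoter-driven FLuc/NLuc coincidence reporter were treated 24 h at 37 C in 7-point dose response (LOPAC). NLuc luminescence read after FLuc; signals normalized to DMSO and positive control (100%).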
In general terms: Quantitative high-throughput screening tests each substance at several concentrations.

A short description of assay [3]: qHTS for Activators of Parkin Expression: LOPAC Validation Assay (FLuc Reporter) (AID 720573;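 also: 0% = DMSO and 100% = positive control compounds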). In short, it runs like this: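 FLuc signal from Parkin-promoter coincidence reporter neuronal cells, normalized to DMSO and positive control (100%). Cells (1,500/well) pre-incubated 24 h, then exposed to LOPAC compounds in 7-point dose response for 24 h at 37 C, 5% CO2.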

Assay [4] has as its target T1, Hexokinase-4 (Homo sapiens) + Glucokinase regulatory protein (Homo sapiens) (UniProt P35557+Q14397). Kind of assay: qHTS assay for inhibitors of recombinant human GCK-GKRP interaction: Diaphorase-coupled assay (AID 743205). An outline of the steps: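 A kinetic fluorescence read (Ex 525/Em 590 nm, every minute for 30 minutes) tracked resorufin from a G6PDH-diaphorase coupled GCK reaction. It contained 10 nM GST-GCK, 10 nM FLAG-GKRP, 5 mM glucose, 0.4 mM ATP in Hepes pH 7.6. Normalized to with/without-enzyme DMSO controls.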

For assay [5], the target named is T1, Hexokinase-4 (Homo sapiens) + Glucokinase regulatory protein (Homo sapiens). Kind of assay: qHTS assay for inhibitors of recombinant human GCK-GKRP interaction: ADP-Glo assay (AID 743206).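 Also: plate controls were DMSO plus enzyme for no effect and no enzyme for full effect.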 In short, it runs like this: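 GST-GCK and FLAG-GKRP (15 nM each in the dispensed mix, with 2 uM S6P) react with 0.4 mM ATP and 5 mM glucose (final) in Hepes pH 7.6 for 60 min at room temperature. ADP is measured by ADP-Glo luminescence.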

Assay [6] in a line: qHTS Assay for Identifying Gametocytocidal Compounds (AID 743244).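 Also: % is scaled to controls: 0 for no effect and ±100 for the full control effect; actives lower the fluorescent signal which means gametocytes are killed.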 The note with it: P. falciparum 3D7 stage III-V gametocytes, alamarBlue, 72 h; max response: hits give low values. An outline of the steps:
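Viability read-out was resazurin reduction (alamarBlue, 24 h) measured at Ex 525/Em 598 nm. Beforehand, late-stage (III-V) 3D7 P. falciparum gametocytes at 20,000 cells/well were incubated with compound 72 h at 37C under 5% CO2.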

In assay [7] the target is T1, Hexokinase-4 (Homo sapiens) + Glucokinase regulatory protein (Homo sapiens). Briefly: qHTS assay for inhibitors of recombinant human GCK-GKRP interaction: HTRF assay (AID 743207).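 Also: 0% = DMSO with GCK present and -100% = DMSO wells lacking GCK.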 An outline of the steps: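 After 60 min equilibration at room temperature with anti-FLAG XL665 and anti-GST antibodies, FRET ratio (665/615 nm, excitation 320 nm) was read. Proteins: GST-GCK and FLAG-GKRP, each 5 nM, plus 2 uM S6P, pH 7.1 buffer; GCK-free wells define minimum signal.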

The nature of assay [8]: qHTS for compounds that reverse cellular toxicity of Amyloid beta (A-beta) peptide in yeast: LOPAC Validation Assay (AID 720559).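 Also: plate controls were DMSO for no effect and equimolar ferric chloride plus clioquinol rescue for full effect.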 Particulars: Potency: rescue of growth toxicity. An outline of the steps: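 Rescue of A-beta toxicity was scored as yeast growth by 600 nm absorbance after 48 hr at 30 C with compound. Normalization used DMSO (negative) and equimolar ferric chloride plus clioquinol (positive).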

Assay [9] can be described thus: qHTS assay for small molecule agonists of the antioxidant response element (ARE) signaling pathway measured by Nrf2-dependant transcriptional activity (AID 720636; active = well fitted curve in the direction sought with a large enough effect in the repeat runs; an effect the other way counts as inactive or inconclusive; also: potency is read from the fitted curve at half-maximal effect). In short, it runs like this:
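Attachment 6 hr at 37 C, then compound versus DMSO vehicle for 16 hr in ARE-luc HepG2 cells (1% dialyzed FBS); luminescence recorded 30 min after ONE-Glo addition at room temperature.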

Assay [10] in a line: qHTS assay for small molecule agonists of the antioxidant response element (ARE) signaling pathway measured by Nrf2-dependant transcriptional activity - cell viability counter screen (AID 720653; active = well fitted curve in the direction sought with a large enough effect in the repeat runs; an effect the other way counts as inactive or inconclusive; also: % is scaled to controls: 0 for no effect and ±100 for the full control effect). The note with it: ARE-bla HepG2 viability, CellTiter-Glo ATP luminescence, 16 h; max response: hits give low values. In short, it runs like this:
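ARE-bla HepG2 cells treated with compounds for 16 h at 37C; this counter screen measures viability as intracellular ATP by CellTiter-Glo luminescence after 30 min at room temperature.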

A short description of assay [11]: qHTS assay for cell viability of HEK293 cells (AID 743288). Also: % is scaled to controls: 0 for no effect and ±100 for the full control effect; nearly all actives have a fitted effect of over 50% in size. Particulars: ATP luminescence (CellTiter-Glo), 18 h; max response: hits give low values. In short, it runs like this:
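Total intracellular ATP, measured with a luciferase-coupled reagent, indicates the number of viable HEK293 cells. Exposure to test chemicals lasts 18 h at 37 C in 1,536-well format at 2,000 cells/well.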

Assay [12] is described as follows: qHTS assay for cell viability of the p53RE-bla HCT-116 cell line (AID 743292). Also: % is scaled to controls: 0 for no effect and ±100 for the full control effect; nearly all actives have a fitted effect of over 55% in size. An outline of the steps:
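Compound-exposed HCT-116 (p53RE-bla) cells, 4,000 per well, were kept 16 h at 37 C following a 5 h preincubation. Cell number was estimated from total ATP by CellTiter-Glo luminescence read after 30 min at room temperature.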

Assay [13] in a line: qHTS assay for small molecule antagonists of the retinoid-related orphan receptor gamma (ROR-gamma) signaling pathway - cell viability counter screen (AID 720652; active = well fitted curve in the direction sought with a large enough effect in the repeat runs; an effect the other way counts as inactive or inconclusive;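 also: CHO reporter cells with doxycycline-induced ROR-gamma expression; series mostly up to about 92 µM; compound exposure lasted 16 hr before ATP read; % is scaled to controls: 0 for no effect and ±100 for the full control effect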). An outline of the steps: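 CHO cells carrying TET-inducible ROR and RORE-luciferase reporter, plated 5 hr, then dosed with compound plus doxycycline. After 16 hr at 37 C, viability read as intracellular ATP by CellTiter-Glo luminescence.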

Values joined by “and” are separate entries in the source; they are usually repeats but may differ in a detail not shown here. Equal values may be shown once. Results filed as inconclusive are left out. Active and inactive are the calls of the source. Unless noted, calls follow the shape of the dose curve; as a rule, active = well fitted curve in the direction sought with a large enough effect; inconclusive = small, poorly fitted or top-dose-only effect, or another doubt; inactive = no such curve, though single readings can be large; an effect the other way counts as inactive or inconclusive.

Chain of Arylsulfatase A (Homo sapiens) (P15289 whole entry, looked up): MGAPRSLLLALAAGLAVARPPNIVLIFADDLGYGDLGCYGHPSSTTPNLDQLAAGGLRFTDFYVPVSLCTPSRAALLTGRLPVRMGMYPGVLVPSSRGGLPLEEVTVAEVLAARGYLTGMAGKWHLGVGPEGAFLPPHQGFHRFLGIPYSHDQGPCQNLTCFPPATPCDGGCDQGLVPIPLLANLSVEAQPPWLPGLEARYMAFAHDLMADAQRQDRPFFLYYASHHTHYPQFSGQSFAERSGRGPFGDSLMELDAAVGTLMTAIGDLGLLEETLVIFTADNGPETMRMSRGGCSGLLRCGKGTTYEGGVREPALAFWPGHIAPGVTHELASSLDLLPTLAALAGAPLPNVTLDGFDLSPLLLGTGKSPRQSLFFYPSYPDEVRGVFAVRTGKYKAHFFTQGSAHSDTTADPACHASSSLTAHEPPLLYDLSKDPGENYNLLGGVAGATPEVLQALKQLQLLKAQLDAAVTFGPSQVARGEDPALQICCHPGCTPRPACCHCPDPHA
T1 sequence (P35557 whole entry, looked up): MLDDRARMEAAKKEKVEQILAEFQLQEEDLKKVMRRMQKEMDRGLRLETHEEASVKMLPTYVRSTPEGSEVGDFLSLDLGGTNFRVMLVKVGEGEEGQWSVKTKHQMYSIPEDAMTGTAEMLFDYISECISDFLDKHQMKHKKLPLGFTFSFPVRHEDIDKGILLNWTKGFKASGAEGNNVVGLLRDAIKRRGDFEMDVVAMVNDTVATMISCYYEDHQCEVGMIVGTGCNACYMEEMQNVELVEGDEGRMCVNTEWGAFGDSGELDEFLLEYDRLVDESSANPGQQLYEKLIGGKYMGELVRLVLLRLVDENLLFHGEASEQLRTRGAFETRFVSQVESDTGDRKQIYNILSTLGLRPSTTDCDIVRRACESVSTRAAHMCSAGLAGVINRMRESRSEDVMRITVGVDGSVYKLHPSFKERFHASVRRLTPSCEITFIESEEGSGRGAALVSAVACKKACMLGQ
T1 sequence (Q14397 whole entry, looked up): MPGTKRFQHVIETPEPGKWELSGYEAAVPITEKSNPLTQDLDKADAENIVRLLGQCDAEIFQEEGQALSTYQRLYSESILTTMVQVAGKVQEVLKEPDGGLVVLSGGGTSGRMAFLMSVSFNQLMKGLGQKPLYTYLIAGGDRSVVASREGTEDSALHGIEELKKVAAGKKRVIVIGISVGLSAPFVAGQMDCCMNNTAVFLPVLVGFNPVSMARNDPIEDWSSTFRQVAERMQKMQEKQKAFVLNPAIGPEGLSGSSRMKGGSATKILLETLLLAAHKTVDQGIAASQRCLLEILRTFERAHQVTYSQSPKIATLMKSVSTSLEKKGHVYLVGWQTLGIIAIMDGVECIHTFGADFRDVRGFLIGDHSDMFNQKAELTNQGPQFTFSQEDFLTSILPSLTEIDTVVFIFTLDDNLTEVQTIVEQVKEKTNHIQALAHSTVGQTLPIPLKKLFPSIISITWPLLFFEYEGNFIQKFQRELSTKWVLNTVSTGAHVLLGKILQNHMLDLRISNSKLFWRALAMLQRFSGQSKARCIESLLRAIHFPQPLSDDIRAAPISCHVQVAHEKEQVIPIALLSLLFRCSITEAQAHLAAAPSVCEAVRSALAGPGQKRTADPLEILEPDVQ

As to `CCC1C(=O)OCC1Cc1cncn1C` (stereo not given), the Potency entry in [1], in assay [2], in assay [3] and in assay [5] was “inactive” throughout. In addition, in [4], the result was inactive. In addition, the max response in [6] was -1.02% (inactive) and -1.03% (inactive) and -9.17% (inactive).
As for `O=P(O)(O)C(Cl)(Cl)P(=O)(O)O`, the Potency result in assay [1], in [2], in [3] and in [7] was “inactive” in each case. The result in assay [4] was inactive.
As to `C#CCN1C(C)=C(C(=O)OC)C(c2cccc([N+](=O)[O-])c2)C(C(=O)OCC)=C1C` (stereo not given), the Potency result in assay [1], in assay [3] and in [7] was “inactive” throughout. Moreover, the result in assay [4] was inactive.
`NCCSSCCN`: the Potency entry in assay [1], in assay [2], in assay [3] and in assay [7] was “inactive” in each case. Also, the outcome in assay [4] was inactive. Moreover, the max response in [6] is 3.62% (inactive).
As to `CN1C2CCC1CC(OC(=O)C(O)c1ccccc1)C2` (stereo not given), the Potency entry in [1], in assay [2], in assay [3] and in [5] was “inactive” in each case. Moreover, the outcome in assay [4] was inactive. Besides, the max response in assay [6] is 30% (inactive).
Consider `CC(=O)SCC[N+](C)(C)C`, for which the Potency entry in assay [1], in assay [2], in assay [3] and in assay [7] was “inactive” each time. In assay [4], the outcome was inactive. In addition, in [6], the max response was 9.88% (inactive).
With `N#C/C(=C\c1c[nH]c2ccccc12)C(=O)c1ccc(O)c(O)c1`, the Potency result in [1], in assay [2], in [3], in assay [5] and in assay [7] was “inactive” in each case. In addition, the result in assay [4] was inactive. Further, the max response in assay [6] was -1.71% (inactive).
Consider `O=C(Nc1ccccc1)c1cc([N+](=O)[O-])ccc1Cl`, for which the Potency entry in [8], in [2], in assay [3], in [5], in [7] and in assay [12] was “inactive” throughout. Also, the Potency in assay [9] was 3.06 µM (active). Moreover, the results for the max response in assay [10], in [6] and in [11] were -18.4% (inactive), -5.62% (inactive) and -11.7% (inactive), respectively. For the same molecule, the outcome in [4] was inactive.
For `Oc1ccc(C2CNCc3sccc32)cc1O` (stereo not given), the Potency entry in assay [8], in [2], in assay [3], in [5] and in assay [7] was “inactive” in each case. The outcome in assay [4] was inactive.
On to `N=c1ccn2c(n1)O[C@H]1[C@H](O)[C@@H](CO)O[C@H]12`, for which the Potency entry in [1], in [2], in assay [3], in [5] and in assay [7] was “inactive” each time. Also, in assay [4], the result was inactive. For the same molecule, the max response in assay [6] was 8.89% (inactive).
Regarding `CN1CCC[C@H]1c1cccnc1`, the Potency result in assay [8], in assay [2], in assay [3], in assay [9], in assay [13] and in [5] was “inactive” in each case. Besides, the Potency result in assay [7] and in assay [12] was “inactive” throughout. The max response in assay [10] was -4.29% (inactive) and -4.16% (inactive); in assay [11] it was -10.2% (inactive) and -14.6% (inactive). The outcome in assay [4] was inactive.
